The structures appear in SMILES notation. Values joined by “and” are separate entries in the source; they are usually repeats but may differ in a detail not shown here. Identical values can stand only once. Some structures have more than one record in an assay (separate samples or runs), and their calls can disagree. Active and inactive are the calls of the source.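 How the source made its calls, unless noted: active means mean z-score across replicates of 1.96 or higher in either the MELAS or the Rieske mutant cell line; inactive means the rest.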

The values below come from PubChem BioAssay.

Test [1] can be described thus: Wnt pathway potentiators raising nuclear beta-catenin – imaging, WNT3A-conditioned medium, mouse C2C12, NPC library, primary screen (AID 1117326; in the data active means nuclear beta-catenin stimulation mostly above about 4.2%, no sharp cut-off; inactive means mostly below about 10%). To be noted: stronger effect = higher value.
Test [2] can be described thus: stimulators of insulin release from INS-1E, primary screen, cell-based, 5 mM glucose, NPC library (AID 1117329;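 active means compound raises insulin release from rat beta cells at 5 mM glucose, no numeric limit stated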). To be noted: rat INS-1E insulin secretion, at 10 µM, stronger effect = higher value.
Test [3] can be described thus: growth inhibition of GSK3B-pretreated HCT116 cells – cell-based, CellTiter-Glo, 0.2 to 20 µM (AID 1117336;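 active means compounds lowering colon cancer cell viability after pretreatment blocking the GSK3B kinase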). Conditions: HCT116 viability after GSK3B inhibitor, at 20 µM, stronger effect = higher value.
The nature of test [4]: inhibition of endothelial tube formation, primary screen, imaging, VEGF stimulated, CD31 staining, tube area, NPC library (AID 1117340;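 active means compound that reduces growth-factor-driven endothelial tube area in a mixed cell culture, no cutoff stated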). Conditions: VEGF-stimulated ADSC/ECFC co-culture, at 10 µM, stronger effect = higher value.
A short description of test [5]: GLP1 release stimulators, primary, NCI-H716, NPC library (AID 1117341;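 active means compound raises GLP1 secretion from the human gut endocrine cells, with no numeric limit stated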). Conditions: NCI-H716 cells, at 10 µM, stronger effect = higher value.
Test [6] is described as follows: HCT116 colon cancer cell growth inhibition, primary screen, CellTiter-Glo luminescence, NPC library (AID 1117342;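 active means compounds that lower survival of HCT116 colon cancer cells in the luminescence readout, no numeric limit stated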). Conditions: at 20 µM (top of the series). Background: Cellular ATP, detected with luciferase, serves as a proxy for viable cell number.
A short description of test [7]: reduced SW480 viability measured with CellTiter-Glo, NPC library, primary (AID 1117343;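 active means compounds that lower viability of the colon cancer cells in the luminescence readout, with no numeric limit stated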). To be noted: CellTiter-Glo luminescence; at 20 µM (top of the series).
A short description of test [8]: NPC library primary testing for decreased DLD-1 cell viability via CellTiter-Glo (AID 1117346;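 active means compounds that lower survival of DLD-1 colon cancer cells in the luminescence readout, no cutoff given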). Conditions: DLD-1 viability, CellTiter-Glo luminescence; at 20 µM (top of the series).
Test [9] has as its target 6-phosphogluconate dehydrogenase, decarboxylating (Homo sapiens) (UniProt P52209). Put plainly: inhibition of human phosphogluconate dehydrogenase – biochemical, recombinant enzyme, NADPH absorbance, primary screen (AID 1159550;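 active means at least 20% inhibition of 6-phosphogluconate dehydrogenase activity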). Conditions: recombinant 6PGD, NADPH absorbance 341 nm; at 10 µM; stronger effect = higher value.
The nature of test [10]: EMT-state selective cytotoxicity in co-culture – imaging, PC-3E GFP, TEM4-18 mCherry, primary screen (AID 1345086;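 active means compounds killing one labelled cell type while sparing the other, by normalised counts and ratio limits, not self-fluorescent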;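 on all read-outs here: cells exposed to compound for 72 h before imaging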;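 on red/green cell ratio (normalised): normalised mesenchymal count divided by normalised epithelial count so high means epithelial killing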). To be noted: PC-3E GFP / TEM4-18 mCherry co-culture, imaging cell counts, at 1 µM; for red/green cell ratio (normalised): actives lie on both sides.
For test [11], the system named is Aerobactin synthetase IucA (Klebsiella pneumoniae hvKP1). Put plainly: IucA enzyme inhibition, primary screen, biochemical, Spectrum library (AID 1346200; call rule not given here;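 further: 100% = wells without compound and 0% = wells lacking enzyme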). To be noted: malachite green pyrophosphate, A620, at 8 µM, stronger effect = lower value.
A short description of test [12]: MELAS cybrid and Rieske KO viability enhancers – cell-based, MELAS cybrids, Rieske KO mouse fibroblasts, CellTiter-Glo, primary screen (AID 1508586).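 Further: z relative to plate mean and SD of compound and empty wells.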 To be noted: low glucose.
The target of test [13] is NAD(+) hydrolase SARM1 (Homo sapiens) (UniProt Q6SZW1). Put plainly: blocking NAD cleavage by SARM1 SAM-TIR – cell lysate, NAD-Glo luminescence (AID 1508614;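 active means compound whose remaining NAD level is above about 45 nM, limit read from the data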). Conditions: SAM-TIR HEK293T lysate NADase, at 1 µM, stronger effect = higher value.
Chain of NAD(+) hydrolase SARM1 (Homo sapiens) (Q6SZW1 whole entry, looked up, the tested form may be a part): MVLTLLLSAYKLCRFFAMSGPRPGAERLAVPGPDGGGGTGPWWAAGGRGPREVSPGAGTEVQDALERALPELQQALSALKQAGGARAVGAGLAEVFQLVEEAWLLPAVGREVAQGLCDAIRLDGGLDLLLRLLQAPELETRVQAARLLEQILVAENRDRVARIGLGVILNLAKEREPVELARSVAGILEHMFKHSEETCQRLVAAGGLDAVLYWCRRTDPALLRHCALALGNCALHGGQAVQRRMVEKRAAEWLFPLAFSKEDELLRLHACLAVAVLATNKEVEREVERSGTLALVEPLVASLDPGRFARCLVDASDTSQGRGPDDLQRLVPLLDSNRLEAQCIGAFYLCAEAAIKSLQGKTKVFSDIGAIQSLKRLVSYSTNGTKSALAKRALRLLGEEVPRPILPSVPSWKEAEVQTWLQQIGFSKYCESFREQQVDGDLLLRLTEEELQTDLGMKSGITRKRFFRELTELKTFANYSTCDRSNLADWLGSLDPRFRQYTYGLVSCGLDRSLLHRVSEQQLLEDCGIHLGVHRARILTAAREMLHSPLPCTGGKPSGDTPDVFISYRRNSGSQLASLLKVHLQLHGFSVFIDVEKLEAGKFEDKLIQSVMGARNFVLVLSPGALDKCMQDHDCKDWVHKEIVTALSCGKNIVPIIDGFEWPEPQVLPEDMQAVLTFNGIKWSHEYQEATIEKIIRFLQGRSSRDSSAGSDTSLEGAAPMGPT
Test [14] deals with Mitogen-activated protein kinase 7 (Homo sapiens) (UniProt Q13164). Put plainly: Gal4-ERK5 driven luciferase induction – cell-based, HTS, primary screen (AID 1508626;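 active means luciferase signal above three times the same-plate solvent-only control wells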;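 further: luciferase driven by Gal4-ERK5 fusion binding five Gal4 sites before minimal TATA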). Conditions: HeLa Gal4-ERK5 transactivation, 18 h, at 5 µM, stronger effect = higher value.
Chain of Mitogen-activated protein kinase 7 (Homo sapiens) (Q13164 whole entry, looked up, the tested form may be a part): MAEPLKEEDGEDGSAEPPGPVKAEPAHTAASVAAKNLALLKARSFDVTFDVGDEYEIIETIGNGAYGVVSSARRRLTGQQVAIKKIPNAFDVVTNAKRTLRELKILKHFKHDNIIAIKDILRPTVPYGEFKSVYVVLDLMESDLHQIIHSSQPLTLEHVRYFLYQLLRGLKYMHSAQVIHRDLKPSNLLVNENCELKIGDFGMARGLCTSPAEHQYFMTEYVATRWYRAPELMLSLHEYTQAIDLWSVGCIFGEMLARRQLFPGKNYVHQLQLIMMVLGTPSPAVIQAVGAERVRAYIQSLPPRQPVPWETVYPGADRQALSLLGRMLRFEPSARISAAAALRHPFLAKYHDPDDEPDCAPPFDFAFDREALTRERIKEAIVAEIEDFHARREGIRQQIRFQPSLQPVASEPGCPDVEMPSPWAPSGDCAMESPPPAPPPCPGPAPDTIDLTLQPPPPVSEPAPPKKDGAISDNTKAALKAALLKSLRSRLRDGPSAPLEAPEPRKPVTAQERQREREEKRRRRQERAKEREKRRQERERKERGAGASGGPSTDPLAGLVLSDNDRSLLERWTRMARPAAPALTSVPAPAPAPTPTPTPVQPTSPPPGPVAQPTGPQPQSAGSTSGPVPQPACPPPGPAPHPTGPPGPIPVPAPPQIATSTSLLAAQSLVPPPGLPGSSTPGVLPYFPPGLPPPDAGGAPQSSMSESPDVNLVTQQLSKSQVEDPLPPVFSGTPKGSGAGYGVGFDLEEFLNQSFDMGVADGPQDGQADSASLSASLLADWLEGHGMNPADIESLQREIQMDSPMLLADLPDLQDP
Test [15] is described as follows: yeast 75Q aggregation reduction – 75Q-TubU reporter (AID 1593). To be noted: Yeast 75Q polyglutamine aggregation reporter.
The nature of test [16]: blockers of cytochrome c efflux from mitochondria – biochemical, purified mitochondria (AID 1603).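 Further: mouse liver mitochondria challenged with calcium chloride; signal normalized to the plate average as 100%.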 Conditions: stronger effect = lower value.
A short description of test [17]: polyglutamine aggregate formation blockers (AID 1604). To be noted: polyglutamine-induced protein aggregation inhibition assay; stronger effect = higher value; tested at 2.5 µM.
A short description of test [18]: P. berghei load reduction in hepatocytes – cell-based, HepG2, luciferase luminescence, HepG2 viability, primary screen (AID 624349; in the data active means parasite load remaining mostly below about 12%, no sharp cut-off; inactive means mostly above about 10%;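 further: 100% = mean of DMSO negative control wells on the same plate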). Conditions: P. berghei liver stage in HepG2, luciferase luminescence, concentration not given here; parasite load remaining: stronger effect = lower value; viability: measured here: HepG2 viability without parasites.
A short description of test [19]: viability loss with induced miR-34 in A549 – imaging, A549 dox-inducible miR-34, nuclei and caspase counts, primary screen (AID 1347080;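 active means compounds whose cell count with miR-34 switched on is under 0.7 times the count with it off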). To be noted: A549 miR-34 inducible, Hoechst nuclei count, 48 h.
The nature of test [20]: galactose survival enhancers in mitochondrial complex I cybrids – cell-based, galactose medium, ATP luminescence, primary screen (AID 1645843;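 active means z-score of at least 1.8 in each of two replicates, scored against plate mean and spread of sample wells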;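 further: positive z means more ATP and so rescue of galactose-driven cybrid death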). To be noted: complex I mutant cybrid cells, 72 h, stronger effect = higher value.
[21] abbreviates: measured here: epithelial PC-3E GFP cell survival.
The mark [22] stands for this setting: measured here: mesenchymal TEM4-18 mCherry cell survival.
Where [23] appears, read: MELAS cybrid survival, CellTiter-Glo 48 h, stronger effect = higher value.
Where [24] appears, read: Rieske KO mouse fibroblast survival, CellTiter-Glo 72 h.

Chain of 6-phosphogluconate dehydrogenase, decarboxylating (Homo sapiens) (P52209 whole entry, looked up): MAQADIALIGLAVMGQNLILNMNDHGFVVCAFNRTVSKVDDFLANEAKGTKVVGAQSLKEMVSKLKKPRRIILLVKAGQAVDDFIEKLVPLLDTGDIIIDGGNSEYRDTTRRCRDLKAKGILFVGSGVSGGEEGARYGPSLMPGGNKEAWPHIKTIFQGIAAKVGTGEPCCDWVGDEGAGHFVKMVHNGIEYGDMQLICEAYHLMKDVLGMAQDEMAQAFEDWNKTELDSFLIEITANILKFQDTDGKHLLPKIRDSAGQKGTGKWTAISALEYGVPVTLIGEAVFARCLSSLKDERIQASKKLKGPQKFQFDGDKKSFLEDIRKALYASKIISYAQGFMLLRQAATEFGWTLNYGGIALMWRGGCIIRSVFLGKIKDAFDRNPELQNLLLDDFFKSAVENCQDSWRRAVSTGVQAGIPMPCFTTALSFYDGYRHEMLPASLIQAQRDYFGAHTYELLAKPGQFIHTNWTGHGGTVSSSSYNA

On to `N[C@@H](Cc1ccc(Oc2cc(I)c(O)c(I)c2)c(I)c1)C(=O)O`, for which the nuclear beta-catenin stimulation in [1] (at 10 µM) was 0.6% (inactive); in test [1] (stimulation, at 2 µM) it was -0.5%. In addition, in test [2], the insulin secretion stimulation is 2.2% (inactive). Moreover, the viability decrease in test [3] was 48.2% (inactive). For the same molecule, the tube area decrease in [4] was 34.7% (inactive). For the same molecule, in test [5], the GLP1 secretion stimulation is -3.9% (inactive). Besides, in [6], the inhibition of viability was 39.6% (inactive). Also, the viability decrease (inhibition) in [7] is 36.1% (inactive); in [8] it was -13.1% (inactive).

Take `CC(NC(C)(C)C)C(=O)c1cccc(Cl)c1` (configuration not stated): the nuclear beta-catenin stimulation in test [1] (at 10 µM) was -0.1% (inactive); in test [1] (stimulation, at 2 µM), 7.1%. Besides, the insulin secretion stimulation in [2] is 0.3% (inactive). Besides, in [3], the viability decrease was -43.9% (inactive). In addition, the tube area decrease in test [4] was 9.3% (inactive). Moreover, the GLP1 secretion stimulation in test [5] is 0.3% (inactive). Besides, the inhibition of viability in test [6] was 9.97% (inactive). The viability decrease (inhibition) was 30.2% (inactive) in test [7] and -10.5% (inactive) in test [8]. Moreover, the inhibition (as a rule, the relative decrease from the control value, in per cent) in test [9] is -4.52% (inactive). Besides, in [10], the red/green cell ratio (normalised) is 1.12 (inactive). In addition, the figures for the normalised cell number in [10] (setting [21]) and in test [10] (setting [22]) were 1.04 and 1.16, respectively. The activity remaining in test [11] is 97% (inactive). In addition, the z-score in test [12] (setting [23]) is -0.0615 (inactive) and 0.02 (inactive) and 0.556 (inactive); in [12] (setting [24]), -0.319 and -0.308 and 0.695. Besides, the remaining NAD in test [13] was 10 nM (inactive). Further, the luciferase signal in test [14] is 52 AU (inactive).

The molecule `O=c1[nH]oc2c1CCNC2` displayed a score in test [15] of 1.55. In addition, the cytochrome c release ratio in test [16] stood at 0.75. Also, in [17], the inhibition of aggregation turned out to be 73%. In addition, the parasite load remaining in test [18] is 119% (inactive). Besides, the viability (as a rule, the share of living cells, or the viability signal relative to a control) in test [18] is 90%. Also, the nuclear beta-catenin stimulation in [1] (at 10 µM) is 0.9% (inactive); in test [1] (stimulation, at 2 µM), -0.2%. Besides, in test [2], the insulin secretion stimulation was 1.95% (inactive). In addition, in test [3], the viability decrease is 23.2% (inactive). For the same molecule, the tube area decrease in [4] is 2% (inactive). Moreover, the GLP1 secretion stimulation in [5] is 0.6% (inactive). Further, in test [6], the inhibition of viability was 7% (inactive). Also, the values for the viability decrease (inhibition) in test [7] and in test [8] were -16.8% (inactive) and 2.4% (inactive), respectively. Moreover, the inhibition in test [9] was -2.26% (inactive). Further, in [10], the red/green cell ratio (normalised) is 1.27 (inactive). In addition, the normalised cell number was found to be 0.86 in test [10] (setting [21]) and 1.1 in [10] (setting [22]). The activity remaining in [11] was 105% (inactive). The fold change was 0.986 (inactive) and 0.895 (inactive) and 0.961 (inactive) in test [19] (stronger effect = lower value); 0.885 and 0.751 and 0.995 in test [19] (measured here: relative caspase fold change +Dox/-Dox). Further, the cell count in test [19] (measured here: total cells with miR-34 induction, stronger effect = lower value) was 10200 and 8820 and 8460; in test [19] (measured here: total cells without miR-34 induction), 10400 and 9850 and 8810. Further, the z-score in [12] (setting [23]) is 0.562 (inactive); in test [12] (setting [24]), -0.393; in test [20], 0.375 (inactive) and 2.83 (active). In addition, in test [13], the remaining NAD was 10 nM (inactive). The luciferase signal in test [14] is 104 AU (inactive).

In test [15], `O=c1[nH]c2ccccc2n1C1CCN(CCCC(c2ccc(F)cc2)c2ccc(F)cc2)CC1` showed a score of 1.1. Further, the cytochrome c release ratio in test [16] stood at 1.41. The molecule also showed an inhibition of aggregation in test [17] of 38.1%. The nuclear beta-catenin stimulation in test [1] (at 10 µM) is 7.8% (inactive); in [1] (stimulation, at 2 µM), 0.2%. Also, the insulin secretion stimulation in test [2] was 0.4% (inactive). Besides, in test [3], the viability decrease is 98.9% (active). Also, the tube area decrease in test [4] was 108% (active). In addition, the GLP1 secretion stimulation in [5] was -4.5% (inactive). Further, the inhibition of viability in [6] was 99.6% (active). For the same molecule, the viability decrease (inhibition) in [7] was 102% (active); in test [8], 99.3% (active). Further, the inhibition in test [9] was 13.7% (inactive). For the same molecule, in [10], the red/green cell ratio (normalised) is 0.96 (inactive). Besides, the normalised cell number in test [10] (setting [21]) turned out to be 1.24; in [10] (setting [22]) it was 1.19. For the same molecule, the activity remaining in test [11] is 128% (inactive). Moreover, the z-score in test [12] (setting [23]) is 0.83 (inactive) and 0.29 (inactive); in [12] (setting [24]), 0.702 and -0.0813; in test [20] it was -1.29 (inactive) and -1.18 (inactive) and -2 (inactive). In [13], the remaining NAD is 10 nM (inactive). Further, in [14], the luciferase signal was 68 AU (inactive).
